According to PubChem BioAssay AID1159580 (chemical genetic matrix, 2015):
Several values for one entry are separate records, joined by “and”; a condition that tells them apart may be missing. Equal entries are not always repeated. Hit rate of the full screen: of about 5,500 compounds, about 2,000 (36%) were called active. Roughly 18% stayed inconclusive and do not appear here. Rule as the data show it: active = normalized growth mostly below about 0.91 (no sharp cut-off); inconclusive = no clear call, values can overlap the other calls; inactive = mostly above about 0.92. The list shows a part of the results.

Assay: chemical genetic growth profiling, strain panel (AID 1159580);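 also: tested at 20 µM; growth read once vehicle control cultures reached saturation at 30 °C; 1 = growth at the plate median or of vehicle wells; lower values mean less growth of the strain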
Conditions: growth OD

Measured: normalized growth

C[N+](C)(C)CCOC(N)=O
inactive: S. cerevisiae deletion strains, locus YKL068W, stronger effect = lower value 0.981 | S. cerevisiae deletion strains, locus YKL085W, strain MDH1 (second series), stronger effect = lower value 0.969 | S. cerevisiae deletion strains, locus YKL085W, strain MDH1, stronger effect = lower value 0.969 | S. cerevisiae deletion strains, locus YKL160W, strain elf1, stronger effect = lower value 1.02 | S. cerevisiae deletion strains, locus YKL190W, strain CNB1, stronger effect = lower value 1 | S. cerevisiae deletion strains, locus YKR001C, strain vps1, stronger effect = lower value 0.991 | S. cerevisiae deletion strains, locus YKR026C, strain gcn3, stronger effect = lower value 0.988 | S. cerevisiae deletion strains, locus YKR091W, strain srl3, stronger effect = lower value 1 | S. cerevisiae deletion strains, locus YLL001W, strain dnm1, stronger effect = lower value 0.998 | S. cerevisiae deletion strains, locus YLL026W, stronger effect = lower value 1 | S. cerevisiae deletion strains, locus YLL041C, strain sdh2, stronger effect = lower value 1.01 | S. cerevisiae deletion strains, locus YLR027C, strain aat2, stronger effect = lower value 1.01 | S. cerevisiae deletion strains, locus YLR039C, strain RIC1, stronger effect = lower value 0.993 | S. cerevisiae deletion strains, locus YLR058C, strain SHM2, stronger effect = lower value 1 | S. cerevisiae deletion strains, locus YLR102C, strain apc9, stronger effect = lower value 0.986 | S. cerevisiae deletion strains, locus YLR113W, strain HOG1, stronger effect = lower value 0.959 | S. cerevisiae deletion strains, locus YLR221C, strain rsa3, stronger effect = lower value 1.01 | S. cerevisiae deletion strains, locus YLR258W, strain gsy2, stronger effect = lower value 1.02 | S. cerevisiae deletion strains, locus YLR262C, strain YPT6 (second series), stronger effect = lower value 1.02 | S. cerevisiae deletion strains, locus YLR262C, strain YPT6, stronger effect = lower value 0.991 | S. cerevisiae deletion strains, locus YLR268W, strain sec22, stronger effect = lower value 0.978 | S. cerevisiae deletion strains, locus YLR320W, strain mms22, stronger effect = lower value 1.03 | S. cerevisiae deletion strains, locus YLR330W, strain CHS5, stronger effect = lower value 1 | S. cerevisiae deletion strains, locus YLR342W, strain FKS1 (second series), stronger effect = lower value 1.12 | S. cerevisiae deletion strains, locus YLR342W, strain FKS1, stronger effect = lower value 1.01 | S. cerevisiae deletion strains, locus YLR357W, strain rsc2, stronger effect = lower value 1 | S. cerevisiae deletion strains, locus YLR370C, strain arc18, stronger effect = lower value 1.01 | S. cerevisiae deletion strains, locus YLR371W, strain rom2, stronger effect = lower value 0.97 | S. cerevisiae deletion strains, locus YLR384C, strain iki3, stronger effect = lower value 1.04 | S. cerevisiae deletion strains, locus YLR418C, strain cdc73, stronger effect = lower value 0.983 | S. cerevisiae deletion strains, locus YML016C, strain PPZ1, stronger effect = lower value 1.02 | S. cerevisiae deletion strains, locus YML032C, strain rad52, stronger effect = lower value 0.993 | S. cerevisiae deletion strains, locus YML120C, strain ndi1, stronger effect = lower value 1.02 | S. cerevisiae deletion strains, locus YML124C, strain tub3, stronger effect = lower value 0.974 | S. cerevisiae deletion strains, locus YMR058W, strain fet3, stronger effect = lower value 1.02 | S. cerevisiae deletion strains, locus YMR078C, strain ctf18, stronger effect = lower value 0.956 | S. cerevisiae deletion strains, locus YMR125W, strain sto1, stronger effect = lower value 1.03 | S. cerevisiae deletion strains, locus YMR129W, stronger effect = lower value 1.02 | S. cerevisiae deletion strains, locus YMR205C, strain PFK2, stronger effect = lower value 1.02 | S. cerevisiae deletion strains, locus YMR223W, strain ubp8, stronger effect = lower value 0.975 | S. cerevisiae deletion strains, locus YMR231W, strain pep5, stronger effect = lower value 1.02 | S. cerevisiae deletion strains, locus YMR263W, strain SAP30, stronger effect = lower value 1 and 0.986 | S. cerevisiae deletion strains, locus YMR307W, strain GAS1, stronger effect = lower value 1.16 | S. cerevisiae deletion strains, locus YNL067W, strain RPL9B, stronger effect = lower value 0.961 | S. cerevisiae deletion strains, locus YNL071W, strain lat1, stronger effect = lower value 1.01 | S. cerevisiae deletion strains, locus YNL128W, strain TEP1, stronger effect = lower value 0.971 | S. cerevisiae deletion strains, locus YNL153C, strain GIM3, stronger effect = lower value 0.963 | S. cerevisiae deletion strains, locus YNL175C, strain NOP13, stronger effect = lower value 0.973 | S. cerevisiae deletion strains, locus YNL183C, strain NPR1, stronger effect = lower value 0.938 | S. cerevisiae deletion strains, locus YNL197C, strain WHI3, stronger effect = lower value 0.991 | S. cerevisiae deletion strains, locus YNL209W, strain ssb2, stronger effect = lower value 1.01 | S. cerevisiae deletion strains, locus YNL224C, strain SQS1, stronger effect = lower value 0.991 | S. cerevisiae deletion strains, locus YNL233W, strain BNI4, stronger effect = lower value 0.99 | S. cerevisiae deletion strains, locus YNL248C, strain rpa49, stronger effect = lower value 1.03 | S. cerevisiae deletion strains, locus YNL250W, strain rad50, stronger effect = lower value 0.969 | S. cerevisiae deletion strains, locus YNL271C, strain bni1, stronger effect = lower value 0.979 | S. cerevisiae deletion strains, locus YNL298W, strain CLA4, stronger effect = lower value 0.977 | S. cerevisiae deletion strains, locus YNL307C, strain MCK1, stronger effect = lower value 0.982 | S. cerevisiae deletion strains, locus YNL322C, strain KRE1 (second series), stronger effect = lower value 1.02 | S. cerevisiae deletion strains, locus YNL322C, strain KRE1, stronger effect = lower value 0.989 | S. cerevisiae deletion strains, locus YNR049C, strain mso1, stronger effect = lower value 1.02 | S. cerevisiae deletion strains, locus YNR052C, strain pop2, stronger effect = lower value 0.97 | S. cerevisiae deletion strains, locus YOL012C, strain htz1 0.907 | S. cerevisiae deletion strains, locus YOL147C, strain pex11, stronger effect = lower value 0.978 | S. cerevisiae deletion strains, locus YOR001W, strain rrp6, stronger effect = lower value 1.03 | S. cerevisiae deletion strains, locus YOR061W, strain CKA2, stronger effect = lower value 1 | S. cerevisiae deletion strains, locus YOR069W, strain VPS5, stronger effect = lower value 1 | S. cerevisiae deletion strains, locus YOR070C, strain gyp1, stronger effect = lower value 1.01 | S. cerevisiae deletion strains, locus YOR080W, strain dia2, stronger effect = lower value 1.03 | S. cerevisiae deletion strains, locus YOR083W, strain WHI5 (second series), stronger effect = lower value 1.01 | S. cerevisiae deletion strains, locus YOR083W, strain WHI5, stronger effect = lower value 1.03 | S. cerevisiae deletion strains, locus YOR106W, strain vam3, stronger effect = lower value 1.01 | S. cerevisiae deletion strains, locus YOR136W, strain idh2, stronger effect = lower value 0.976 | S. cerevisiae deletion strains, locus YOR144C, strain elg1, stronger effect = lower value 0.982 | S. cerevisiae deletion strains, locus YOR184W, strain ser1, stronger effect = lower value 0.973 | S. cerevisiae deletion strains, locus YOR231W, strain MKK1, stronger effect = lower value 1 | S. cerevisiae deletion strains, locus YOR265W, strain rbl2, stronger effect = lower value 1.01 | S. cerevisiae deletion strains, locus YOR270C, strain vph1, stronger effect = lower value 1.05 | S. cerevisiae deletion strains, locus YOR290C, strain snf2, stronger effect = lower value 1.02 | S. cerevisiae deletion strains, locus YOR316C, strain cot1, stronger effect = lower value 0.976 | S. cerevisiae deletion strains, locus YPL051W, strain arl3, stronger effect = lower value 1.02 | S. cerevisiae deletion strains, locus YPL055C, strain LGE1, stronger effect = lower value 0.997 and 0.999 | S. cerevisiae deletion strains, locus YPL078C, strain atp4, stronger effect = lower value 1.01 | S. cerevisiae deletion strains, locus YPL106C, strain sse1, stronger effect = lower value 1.04 | S. cerevisiae deletion strains, locus YPL240C, strain hsp82, stronger effect = lower value 1.02 | S. cerevisiae deletion strains, locus YPL241C, strain CIN2, stronger effect = lower value 1.01 | S. cerevisiae deletion strains, locus YPL256C, strain CLN2, stronger effect = lower value 0.993 | S. cerevisiae deletion strains, locus YPR119W, strain clb2, stronger effect = lower value 0.973 | S. cerevisiae deletion strains, locus YPR141C, strain kar3, stronger effect = lower value 0.973 | S. cerevisiae deletion strains, locus YPR163C, strain tif3, stronger effect = lower value 0.985 | S. cerevisiae deletion strains, locus YPR167C, strain met16, stronger effect = lower value 0.975 | S. cerevisiae deletion strains, strain wtn01, stronger effect = lower value 1.01 | S. cerevisiae strains, strain wild type, stronger effect = lower value 1.01
